Screening results deposited in PubChem BioAssay by National Center for Advancing Translational Sciences (NCATS).
IMPase Li cell: membrane-permeable IMPase blocker, potentiated with lithium; Potency, µM (series often up to 59.4 µM), inactives show top-dose activity, negative = IMPase inhibition, actives largely listed as inhibitors; AID 1457; CHO-M1 cells, IP1 TR-FRET (IP-One), carbachol + lithium; 210,000 compounds, 0.35% hits; active = well fitted curve in the direction sought with a large enough effect; inconclusive = small, poorly fitted or top-dose-only effect, or another doubt; inactive = no such curve, though single readings can be large; an effect the other way counts as inactive or inconclusive;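 note: IP1 builds up when IMPase is blocked and the TR-FRET signal falls; potency is the fitted concentration of half-maximal effect; plate controls were basal vehicle for no effect and high inhibitor control for full effect; nearly all actives have a fitted effect of over 50% in size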
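CHO cells stably expressing M1 receptor (2000/well, cultured 16–30 h) treated 30 min at 37C with compound plus low lithium. Cytosolic IP1 by TR-FRET (665/620 ratio and 620 channel) after 10 min lysis; AC50 by Hill fit.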
PNC inhibitor: inhibitors of perinucleolar compartment assembly. PC3M PTB-GFP, PNC prevalence imaging, 16 h; hits give low values. activity change (PNC), negative = inhibition, % at 10 µM. 140,000 compounds, 3.1% hits. AID 2417;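 active = readout at or below -70, meaning at least 70% loss of cells showing the perinucleolar compartment, a nuclear body marking cancer cells; inconclusive = readout between -30 and a set limit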;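 note: plate controls were DMSO wells for no effect and camptothecin positive control wells for full effect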
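PC3M cells stably expressing PTB-GFP, 750–1000 cells/well, treated 16 h at 37 °C with compound (23 nl of library stock), in duplicate. After paraformaldehyde fixation and Hoechst stain, imaged at 20x; PNC prevalence scored by image analysis.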
ALDH1A1 block: ALDH1A1 (human) enzyme inhibition; P00352; Purified ALDH1A1, NADH fluorescence, propionaldehyde substrate; Potency, µM (top dose mostly 75.3 µM), for the others: top-dose activity, negative = inhibition, most hits filed as inhibitors; 220,000 compounds, 7.3% hits;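 note: potency is the fitted concentration of half-maximal effect; plate controls were no enzyme wells and a reference inhibitor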
HPGD block: HPGD (human) dehydrogenase inhibition | purified HPGD, NADH fluorescence kinetic, PGE2 substrate | P15428 | 150,000 compounds, 4.3% hits | Potency, µM, without a hit: at the highest dose activity change, negative = inhibition, most hits filed as inhibitors | AID 894; note: potency is the fitted concentration of half-maximal effect
Target sequence (P15428 whole entry, looked up): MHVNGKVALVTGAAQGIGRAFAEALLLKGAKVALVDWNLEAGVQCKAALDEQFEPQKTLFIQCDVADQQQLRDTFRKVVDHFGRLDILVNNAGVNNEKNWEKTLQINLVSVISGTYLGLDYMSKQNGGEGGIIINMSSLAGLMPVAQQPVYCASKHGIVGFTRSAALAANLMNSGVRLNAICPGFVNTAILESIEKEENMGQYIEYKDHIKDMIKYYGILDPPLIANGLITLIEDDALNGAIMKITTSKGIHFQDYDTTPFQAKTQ
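20 nM HPGD preincubated 15 min at room temperature with compound in 50 mM Tris-HCl pH 8, 0.01% Tween 20. Started with 1 mM NAD+ and 30 uM prostaglandin E2; NADH fluorescence (360/450 nm) read 5 times over 30-s intervals, last minus first.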
IMPase inh: membrane-permeable compound that blocks inositol monophosphatase | 120,000 tested, under 10 active | P97697 | CHO-M1 cells, IP1 accumulation, HTRF TR-FRET ratio | inhibition (IP1 accumulation), % at 46.1 µM; active = well fitted curve in the direction sought with a large enough effect in the signal ratio, not every such curve was filed as active; inconclusive = small, poorly fitted or top-dose-only effect, or a change in a side signal; inactive = no such curve, though single readings can be large or run the other way; the % refers to the signal ratio;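 note: cells stimulated with carbachol in lithium chloride buffer; plate controls were DMSO basal wells for no effect and reference inhibitor wells for full effect; higher means more IMPase inhibition seen as more IP1 and lower FRET ratio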
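Seeded CHO-M1 cells were dosed with compound at up to 46 uM, stimulated with carbachol for 30 min, then lysed in IP-One detection reagents. Higher IP1 lowers the TR-FRET signal.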
NPSR antag: antagonists of human neuropeptide S receptor cAMP signaling; Q6W5P4; 220,000 compounds, 1% hits; CHO-NPSR cells, cAMP TR-FRET, antagonist mode; AID 1461; Potency, µM (highest dose often 38.3 µM), inactives show at the highest dose activity change, negative = inhibition, most hits filed as inhibitors; active = well fitted curve in the direction sought with a large enough effect; inconclusive = small, poorly fitted or top-dose-only effect, or another doubt; inactive = no such curve, though single readings can be large; an effect the other way counts as inactive or inconclusive; note: potency is the fitted concentration of half-maximal effect; nearly all actives have a fitted effect of over 50% in size
Target sequence (Q6W5P4 whole entry, looked up): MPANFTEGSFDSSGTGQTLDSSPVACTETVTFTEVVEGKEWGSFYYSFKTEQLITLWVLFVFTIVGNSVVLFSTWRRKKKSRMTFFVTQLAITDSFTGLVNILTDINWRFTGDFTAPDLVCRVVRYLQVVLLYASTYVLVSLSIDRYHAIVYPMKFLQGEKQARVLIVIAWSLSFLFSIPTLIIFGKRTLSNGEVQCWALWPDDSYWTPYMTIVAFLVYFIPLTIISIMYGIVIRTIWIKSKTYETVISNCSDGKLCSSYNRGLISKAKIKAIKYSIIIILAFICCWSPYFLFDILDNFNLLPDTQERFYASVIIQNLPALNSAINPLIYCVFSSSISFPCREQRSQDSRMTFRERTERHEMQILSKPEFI
Starred values were filed as active, the others as inactive; ? = inconclusive; · = no result shown; [ ] = dose if it differs, or a comment. The list is not random: actives were taken first. Their share in the collection is about 11%. Unless noted, calls come from the whole dose curve; as a rule, active = well fitted inhibition curve with a large enough effect (not every such curve was filed as active); inconclusive = small, poorly fitted or top-dose-only effect, or another doubt; inactive = no such curve, though single readings can be large or run the other way. Unless noted, % is set by controls: 0 for no effect and ±100 for the full control effect.

SMILES	IMPase Li cell	PNC inhibitor	ALDH1A1 block	HPGD block	IMPase inh	NPSR antag
COc1ccc(OC)c(Cc2nnc(CCC(=O)NC3CCCCC3)o2)c1	2.9%	·	12.4%	·	·	-3.4%
Cc1ccccc1C(=O)NCc1nnc(SCC(=O)N2c3ccccc3Sc3ccccc32)n1C	19.0%[38.3 µM]	-0.4	25.1µM*	-4.8%	5.5	-26.2%[46.1 µM]
O=C(c1ccc2nc(N3CCOCC3)sc2c1)N1CCCC1	13.6%[38.3 µM]	0.2	5.4%	14.1µM*	-8.0	2.5%[46.1 µM]
COc1cccc(CNC(=O)C2CCC(CNc3c(N4CCC(C)CC4)c(=O)c3=O)CC2)c1 (configuration not stated)	·	·	·	·	·	17.9%
CC(C)NC(=O)CSc1nncn1-c1ccccc1	4.0%[38.3 µM]	-97.3*	3.1%	-6.0%	1.9	-11.4%[46.1 µM]
CCOC(=O)c1c(-c2cccs2)csc1NC(=O)C(C)(C)C	42.5%[38.3 µM]	22.0	-0.2%	?	1.3	?
CC(C)Oc1ccc(C(=O)N(Cc2ccc(N(C)C)cc2)C2CCS(=O)(=O)C2)cc1 (configuration not stated)	·	·	·	·	-1.7	·
Cc1ccn2c(/C=N/OCc3ccc(F)cc3)c(-c3ccc(Cl)cc3)nc2c1	·	-18.7	22.4µM*	·	?	-7.4%[46.1 µM]
Cc1cc(C)cc(C(=O)N2CC(=O)Nc3ccccc32)c1	37.4%[38.3 µM]	-80.0*	?	-27.1%	7.2	?
COC(=O)CSc1ccc2nnc(-c3ccc(F)cc3)n2n1	3.7%[38.3 µM]	-4.1	?	?	-11.6	-5.1%[46.1 µM]
Cc1ccc(S(=O)(=O)N2CCN(CC(=O)N/N=C\c3ccncc3)CC2)cc1	·	·	·	·	·	48.4%
Fc1ccc(-n2cc(CNCCc3ccncc3)c(-c3ccccc3Cl)n2)cc1	7.4%	·	11.8%	·	·	26.2%
Cc1cc2cc(CNC(=O)c3ccc4c(c3)OCO4)ccc2n1C	1.6%[38.3 µM]	-13.3	-12.3%	?	5.1	-7.4%[46.1 µM]
COc1ccc(C(C)=O)cc1COc1ccc(-n2cnnn2)cc1	-13.8%[38.3 µM]	-1.2	3.55µM*	?	-6.3	-3.5%[46.1 µM]
O=C(NCc1cccnc1)/C(=C/c1ccc(-c2cccc(C(F)(F)F)c2)o1)NC(=O)c1ccccc1	10.2%[38.3 µM]	15.4	7.9%	?	6.9	-0.6%[46.1 µM]
CCN(CC)CCn1c(=N)n(CC(O)c2ccco2)c2ccccc21 (configuration not stated)	-9.6%	13.0	5.7%	-12.9%	·	24.3%
Cc1c(C(=O)N2CCOCC2)sc2ncnc(N3CCc4ccccc4C3)c12	-0.5%[38.3 µM]	4.0	0.1%	-9.0%	7.6	-8.3%[46.1 µM]
CSc1nc2c(c(=O)[nH]1)C(c1ccccc1Cl)CC(=O)N2 (configuration not stated)	-6.2%	·	12.6µM*	·	·	-10.4%
COc1cc(-c2nc(S(=O)(=O)c3ccc(C)cc3)c(N(C)C)o2)cc(OC)c1OC	12.2%[38.3 µM]	20.1	?	-10.6%	-5.7	-17.1%[46.1 µM]
CC1(C)CC(=O)C(=CN2CCN(C(=O)c3ccco3)CC2)C(=O)C1	-7.6%[38.3 µM]	?	22.4µM*	-9.3%	13.9	-6.6%[46.1 µM]
CCOC(=O)c1ccc(-n2c(N)c(C(=O)NCc3ccco3)sc2=S)cc1	-3.0%[38.3 µM]	-21.0	17.8µM*	28.2µM*	13.3	-12.1%[46.1 µM]
O=C(c1cnc2c(c1)COc1ccc(Cl)cc1-2)c1ccccc1O	13.3%	?	13.7%	-16.7%	8.7	-24.3%[46.1 µM]
O=C(CSc1nc(-c2cccs2)cc(C(F)(F)F)n1)NCCCN1CCOCC1	-0.2%	·	-3.4%	·	·	3.8%
O=S(=O)(Nc1ncnc2c1oc1ccccc12)c1ccc(Cl)s1	5.4%[38.3 µM]	15.8	11.7%	-6.6%	0.1	-5.0%[46.1 µM]
O=[N+]([O-])c1c(C(Cl)Cl)nn(-c2ccc(Cl)cc2)c1N1CCCCC1	5.5%	-113.0*	1.8%	-3.3%	·	-37.1%
SMILES	IMPase Li cell	PNC inhibitor	ALDH1A1 block	HPGD block	IMPase inh	NPSR antag
O=[N+]([O-])c1cc(S(=O)(=O)C(F)(F)F)ccc1Sc1nc2ccccc2s1	25.8%[38.3 µM]	113.3	-14.9%	25.1µM*	18.3	?
O=C1Nc2ccccc2N=C(c2ccccc2)C1Br (configuration not stated)	4.2%	·	15.8µM*	·	·	1.7%
C=C(C)CSc1nnc2n(N)c(=O)c3ccccc3n12	14.5%[38.3 µM]	41.1	-11.9%	-10.4%	-3.2	-11.4%[46.1 µM]
CCCCCC1=C(C(=O)OC)C(C(=O)OCC)N(S(=O)(=O)C(F)(F)F)c2ccccc21 (configuration not stated)	18.8%	·	?	-16.0%	·	·
CC(O)CNC(=O)c1ccc(-c2nn(C)c(=O)c3ccccc23)cc1 (configuration not stated)	19.7%[38.3 µM]	-14.7	13.8%	28.2µM*	-8.1	-4.8%[46.1 µM]
C=CCn1c(SCC(=O)Nc2ccc3c(c2)OCCO3)nnc1-c1ccccn1	-10.1%[38.3 µM]	-80.6*	?	-6.4%	?	17.9%[46.1 µM]
O=C(CSc1ccc2c(c1)OCCO2)Nc1ccc(Br)cc1	·	?	7.08µM*	·	2.0	-11.2%[46.1 µM]
COc1ccccc1-[n+]1c(C)cc(/C=C2\Sc3ccccc3N2C)cc1C	·	·	·	·	·	6.31µM*
COc1ccc(N=C2NC(=O)/C(=C\C=C\c3ccccc3)S2)cc1	-9.8%	·	6.9%	·	·	11.1%
Cc1cccc(C)c1NC(=S)Nc1ccc(Cl)c(Cl)c1	11.2%	·	22.4µM*	·	·	-22.2%
O=C(C[n+]1cccc(NC(=O)c2ccccc2)c1)c1cccc([N+](=O)[O-])c1	-3.3%	·	9.46µM*	·	·	-1.9%
CCN1CCN(Cc2c(O)ccc3c2O/C(=C\c2ccccc2)C3=O)CC1	-12.7%	·	?	·	·	?
COC(=O)CSc1cc([N+](=O)[O-])ccc1NC(=O)OC	-7.1%	·	?	·	·	5.4%
CCOC(=O)N1CCN(Cc2nc3c(c(=O)n(C)c(=O)n3C)n2Cc2cc(C)ccc2C)CC1	-5.3%[38.3 µM]	?	0.891µM*	-3.9%	12.1	-23.3%[46.1 µM]
COc1ccc(N2C(=O)CC(NNc3ncc(Cl)cc3Cl)C2=O)cc1 (configuration not stated)	13.4%	·	?	·	·	5.8%
O=C1CN(C(=O)CSc2nc(-c3ccc(Cl)cc3)cs2)c2ccccc2N1	-6.3%	-113.4*	-3.5%	12.6µM*	·	-11.3%
CCn1c(O)c(/C=N/N=C/c2ccc(OC)cc2)c2cc(C3=NNC(=O)CC3)ccc21	·	·	·	·	·	4.0%
O=C(COc1cc(=O)n2c(n1)SCCC2)c1ccccc1	-11.7%[38.3 µM]	-3.9	14.1µM*	15.8µM*	5.7	4.3%[46.1 µM]
O=C(COC(=O)c1ccc(NS(=O)(=O)c2ccc3c(c2)OCCO3)cc1)NCC1CCCO1 (configuration not stated)	5.8%[38.3 µM]	-92.4*	-9.4%	-22.5%	1.2	-5.0%[46.1 µM]
CC(C)CCN1CCN(Cc2cccc(-n3cccn3)c2)CC1CCO (configuration not stated)	13.3%	·	-6.2%	·	·	-6.2%
O=C(COC(=O)[C@@H]1CC(O)CN1S(=O)(=O)c1ccc2c(c1)OCCO2)NCc1ccc(F)cc1 (some centres not stated)	3.4%	·	-11.2%	·	·	6.3%
CCOC(=O)COc1ccc2ccccc2c1/C=C/[N+](=O)[O-]	16.8%	-10.3	12.6µM*	3.55µM*	2.4	?
Cc1cccnc1N(C(=O)Nc1cccc(Cl)c1)C1=NCC(C)(C)S1	-1.2%	-26.7	14.6%	-11.8%	·	-6.8%
COc1cccc(C(=O)COC(=O)c2n[nH]c(=O)c3ccccc23)c1	-0.3%	·	11.0%	·	·	14.4%
O=C(CN1CCN(c2ccccn2)CC1)N1c2ccccc2Sc2ccc(C(F)(F)F)cc21	23.9%[38.3 µM]	-113.7*	7.94µM*	-14.9%	23.9	?
